# Source: PubChem BioAssay (NCI)
# About 83,000 compounds went through this panel and 20% of them were active in at least one assay; those are over-represented in the sample as a whole.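 Results are percent growth after 48 hours of single-concentration exposure. 100 means growth as in untreated cells, lower positive values show inhibition; negative values down to -100 show cell death.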 Values without a mark were called inactive. Activity calls are given as the source filed them. Rule for the calls: active = growth percent below 10; inactive = the rest.
# System: HL-60(TB) leukemia
# Test: NCI-60 one-dose screen, 48 h (100 = growth as untreated, 0 = no growth, -100 = all killed)
# Conditions: 10 µM unless noted
row,Structure (SMILES),growth
1,CCN(CCO)CCCOc1ccc2c(Nc3cc(CC(=O)Nc4cccc(F)c4)[nH]n3)ncnc2c1,-2.32% (active)
2,CC[C@]1(O)CC2CN(CCc3c([nH]c4ccccc34)[C@@](C(=O)OC)(c3cc4c(cc3OC)N(C=O)[C@H]3[C@@](O)(C(=O)OC)[C@H](OC(C)=O)[C@]5(CC)C=CCN6CC[C@]43[C@@H]65)C2)C1 (stereo partly specified),7.11% (active)
3,Cc1cc(C)c(NC(=O)c2sc3nc4c(cc3c2N)CCCC4)c(C)c1,-6.2% (active)
4,COC(=O)c1c2c(c(C)[n+]([O-])c1C)C(=O)C(NCc1ccc(OC)cc1)=CC2=O,-51.1% (active)
5,O=C(Nc1ccccc1O)c1ccc(CNC(=O)c2sccc2Nc2ccnc(C(F)(F)F)c2)cc1,25.2%
6,C/C=C(/C)C(=O)OC1C=C(CO)C(=O)C(OC(=O)C2(C)OC2C)C1C(C)C (stereo unspecified),-24.9% (active)
7,O=C(N/N=C/C[C@@H]1[C@@H](/C=C/[C@@H](O)COc2cccc(Cl)c2)[C@H](O)C[C@@H]1O)c1ccncc1,87.5%
8,COc1ccc(C2CC(c3cc(OC)c(OC)c(OC)c3)=NN2c2ccc(S(N)(=O)=O)cc2)cc1 (stereo unspecified),2.23% (active)
9,COc1ccc(C(=O)c2sc3nc4c(c(-c5cccnc5)c3c2N)CCCC4)cc1OC,86.6%
10,Cc1cc[n+](CCCC[n+]2ccc(C)cc2)cc1,94.5%
11,CN(C)c1ccc2cc(-c3nc4ccccc4s3)c(N)nc2c1,0.561% (active)
12,COc1ccc2nc3ccccc3c(NCc3ccc(F)cc3)c2c1,-34.6% (active)
13,NC(N)=N/N=C(/c1ccccc1)c1ccccc1F,-47% (active)
14,O=[N+]([O-])c1ccc(N=Nc2c(O)c(N=Nc3cc([N+](=O)[O-])cc([N+](=O)[O-])c3O)cc(N=Nc3cc(S(=O)(=O)O)cc4cc(S(=O)(=O)O)cc(O)c34)c2O)cc1,87.2%
15,O=C(/C=C/c1ccc(Cl)cc1)c1ccc(Nc2ccnc3cc(Cl)ccc23)cc1,23.2%
16,COc1cc(/C=N/NC(=O)c2cnn3c2NC(c2ccccc2)C3)ccc1Oc1ccccc1 (stereo unspecified),14.3%
17,COc1cc2c(/C=C3\C(=O)Nc4ccccc43)c(C(=O)O)[nH]c2cc1C,110%
18,O=[N+]([O-])c1cc2c(cc1Br)-c1ccccc1C2,104%

row,Structure (SMILES),growth
1,CSc1ccc2c(c1)C(N1CCN(C)CC1)Cc1ccccc1S2 (stereo unspecified),52.7%
2,CCOC(=O)c1[nH]cc2c1CCc1sc(Nc3ccccn3)nc1-2,75.9%
3,Fc1cc(-c2ncc(-c3cc(F)c(F)c(F)c3)c(NC3CCCCCC3)n2)cc(F)c1F,97.4%
4,N#C/C(=C\c1ccc(-c2cccc(C(F)(F)F)c2)o1)c1ccccc1,96.2%
5,N#CC1=C(/N=C/c2ccccc2)Oc2c(ccc3ccccc23)C1c1ccc([N+](=O)[O-])cc1 (stereo unspecified),99.1%
6,O=C(Nc1cccc2c1C(=O)c1cccc(NC(=O)c3ccc(C(=O)Nc4cccc5c4C(=O)c4cccc(NC(=O)c6ccccc6)c4C5=O)cc3)c1C2=O)c1ccccc1,83.4%
7,CCCCCCCCO,93.8%
8,C=C(C)[C@@H]1CC[C@]2(C(N)=O)CC[C@]3(C)[C@H](CC[C@@H]4[C@@]5(C)CC[C@H](O)C(C)(C)[C@@H]5CC[C@]43C)[C@@H]12,1.17% [100 µM] (active)
9,NC(CSC(c1ccccc1)(c1ccccc1)c1ccccc1)C(=O)O (stereo unspecified),-0.908% (active)
10,COc1ccc(-n2ncc3c2ccc2cc(S(=O)(=O)c4ccccc4)c(=O)n(C)c23)cc1,110%
11,COc1c2c(cc3c1C(=O)N[C@@H]1[C@@H](O)[C@@H](O)[C@H](O)C[C@@H]31)OCCO2,95.4%
12,CC(C)c1ccc(-n2c(=S)[nH]c3sc4c(c3c2=O)CCC(=O)C4)cc1,75.4%
13,COc1ccc(/C=C(\C#N)c2cc3ccccc3n2S(C)(=O)=O)cc1,89.6%
14,COc1ccc(/C=C2\COc3ccc(O)c(O)c3C2=O)cc1OC,-28.7% (active)
15,Cc1cn(C)cn1,116%
16,Cc1nc2oc3ccccc3c(=O)c2cc1C(=O)NCc1ccccc1,69.5%
17,Nc1cc(-c2ccncc2)c[nH]c1=O,87.6%
18,C[C@]12CC[C@H]3[C@@H](CCC4=CC(=O)CC[C@@]43C)[C@@H]1CC[C@@H]2c1csc(N)n1,0.82% (active)
